Only some compounds are listed: those with a hit (about 12% of all), similar ones and a draw of the others.
BAZ2B block: blocks human BAZ2B; Q9UIF8; AlphaScreen BAZ2B-H3K14Ac peptide displacement; Potency, µM (series often up to 114 µM), without a hit: at the highest dose activity change, negative = inhibition, most hits filed as inhibitors; 360,000 tested, 4.4% active; AID 504333; note: % is set by controls: 0 for no effect and ±100 for the full control effect; nearly all actives have a fitted effect of over 60% in size
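Inhibition is scored as reduced AlphaScreen emission. The BAZ2B/b-H3(5-23)K14Ac complex (50 nM each) in PBS pH 7.4, 0.01% Tween-20 meets compound (up to 110 uM) for 30 min at RT before bead addition.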
JMJD2A Tudor: inhibitors of human JMJD2A Tudor domain | AlphaScreen JMJD2A-Tudor / H3K4me3 peptide binding | Potency, µM (titrated, usually from 114 µM), inactives show at the highest dose activity change, negative = inhibition, hits mostly inhibitors | 390,000 tested, 4.4% active; note: % is set by controls: 0 for no effect and ±100 for the full control effect; nearly all actives have a fitted effect of over 50% in size
HP1b binding inh: blocks HP1-beta chromodomain binding to methylated histone tails. P83916. AlphaScreen HP1-beta / biotin-H3K9me3 peptide binding. Potency, µM (doses to about 114 µM), for inactives: at the highest dose activity change, negative = inhibition, most hits filed as inhibitors. 390,000 tested, 0.56% active. AID 540317; note: nearly all actives have a fitted effect of over 70% in size
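Compound inhibition of the preformed complex between 50 nM HP1-beta and 50 nM biotinylated H3K9me3 peptide was read by AlphaScreen. Buffer was PBS pH 7.4 with 0.01% Tween-20. Incubations ran 30 min at room temperature, with 10 ug/mL donor/acceptor beads.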
Sfp inh: Sfp phosphopantetheinyl transferase inhibition; Potency, µM, for inactives: largest response in the series, negative = inhibition, actives largely listed as inhibitors; 310,000 tested, 3.5% active; Biochemical Sfp PPTase activity, qHTS; AID 1490; Q9F4F7;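 note: the enzyme is Sfp with the accession as filed and its product quenches rhodamine fluorescence; 0% = enzyme reaction without inhibitor and -100% = no enzyme wells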
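Step 1, compound plus 15 nM Sfp-PPTase, 15 min, room temperature. Step 2, add rhodamine-CoA (5 uM) and BHQ-2-YbbR (12.5 uM). Step 3, read 525/598 nm fluorescence at 0 and 30 min.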
G9a block: G9a (human) methyltransferase inhibition; Q96KQ7; G9a H3K9 monomethylation, AlphaScreen, 2 h; Potency, µM (doses to about 102 µM), without a hit: top-dose activity, negative = inhibition, most hits filed as inhibitors; 350,000 tested, 8.8% active; AID 504332; note: % is set by controls: 0 for no effect and ±100 for the full control effect; nearly all actives have a fitted effect of over 75% in size
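Step 1: enzyme (final 20 nM) with compound, 15 min RT. Step 2: substrate peptide 500 nM and SAM 20 uM, 2 h RT. Step 3: anti-H3K9me1 antibody and AlphaScreen beads, 10 min, then plate read.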
PLK1 PBD block: blocks phosphopeptide binding to human PLK1 polo-box domain | Plk1 PBD binding of FITC phosphopeptide, fluorescence polarization | P53350 | Potency, µM, without a hit: max response, negative = inhibition, actives largely listed as inhibitors | 360,000 tested, 2.8% active | AID 720504; note: series mostly up to about 57 µM; % is set by controls: 0 for no effect and ±100 for the full control effect; nearly all actives have a fitted effect of over 65% in size
An asterisk follows results filed as active; ? = inconclusive; · = no result given; [ ] = remark or other dose. Calls come from the whole dose curve; as a rule, active = well fitted curve in the direction sought with a large enough effect; inconclusive = small, poorly fitted or top-dose-only effect, or another doubt; inactive = no such curve, though single readings can be large; an effect the other way counts as inactive or inconclusive. Potency is the fitted concentration of half-maximal effect.

SMILES	BAZ2B block	JMJD2A Tudor	HP1b binding inh	Sfp inh	G9a block	PLK1 PBD block
COc1ccc(C(=O)NNC(=O)C23CC4CC(CC(C4)C2)C3)cc1OC	0.9%	-16.0%	28.1%	·	3.3%[12.7 µM]	-2.6%
COc1ccc(OC)c(CCNc2nc3ccccc3c3nc(-c4cccnc4)nn23)c1	-1.7%	-20.0%	31.1%	·	5.2%[59 µM]	·
Cc1ccc(C(=O)OCC(=O)NC(C)c2ccccc2)cc1C (stereo not given)	·	-6.0%	18.6%	·	·	-5.1%
CCOc1ccc(N=NC2C(=O)N(C(N)=S)N=C2C)cc1 (stereo not given)	-11.4%	-31.2%	2.2%	18.4%	-9.1%[0.501 µM]	5.1%
O=S(=O)(Nc1ccncc1Cl)c1ccc2ccccc2c1	-13.6%	0.7%	50.2%	2.0%	44.7µM*	-14.8%
Cc1ccc(N2CC(C(=O)Nc3nnc(SCc4cccnc4)s3)CC2=O)cc1 (stereo not given)	-2.7%	-2.9%	47.2%	-1.5%	15.8µM*	-12.9%
COCCN1C(=O)C(=O)/C(=C(/O)c2ccc(C)cc2)C1c1ccccn1 (stereo not given)	-31.1%	-35.2%	9.2%	1.6%	50.1µM*	-12.8%
COc1ccc(C2Nc3ccccc3C(=O)N2Cc2ccco2)cc1 (stereo not given)	·	-16.9%[57.1 µM]	13.5%[57 µM]	·	·	·
CC1=C(c2ccc(Cl)cc2)[N+](=O)C(C)(C)N1[O-]	-2.4%	-25.6%	-10.7%	-4.4%	50.1µM*	11.9µM*
CCNC(=O)CCSc1nnc(-c2ccc(O)cc2)o1	1.2%	0.3%	-2.5%	·	12.6µM*	·
O=C(COc1ccc(C(=O)NCCN2CCOCC2)cc1)Nc1cccc(C(F)(F)F)c1	12.8%	-13.0%	22.6%	·	-40.6%	-10.7%
Cc1c(NC(=S)N/C(=N/S(=O)(=O)c2ccc(Cl)cc2)c2ccccc2)c(=O)n(-c2ccccc2)n1C	26.1%	2.8%	11.2%	35.5µM*	?	-12.9%
CCCC(=O)Nc1ccc2c(c1)nc(CCN1CCC(C)CC1)n2C	·	·	·	·	·	7.1%
CN(C)CCCN(C(=O)c1cc2cc([N+](=O)[O-])ccc2s1)c1nc2cc3c(cc2s1)OCCO3	?	?	-33.4%	·	20µM*	-6.0%
CC1=NN(c2ccc(Br)cc2)C(=O)/C1=C/c1ccc(-c2ccccc2C(=O)O)o1	35.5µM*	31.6µM*	?	5.1%	35.5µM*	11.9µM*
CC(C)CC(=O)NC(NC(=S)Nc1ccccc1)C(Cl)(Cl)Cl (stereo not given)	-0.7%	-6.5%	7.6%	3.7%	31.6µM*	29.9µM*
CC1OC(COCc2ccccc2)Cc2[nH][nH]c(=O)c21 (stereo not given)	·	·	·	·	·	-0.7%
O=c1[nH]c(N/N=C/c2ccccc2)nc2ccccc12	-6.2%	-10.3%	58.2%	7.8%	-9.8%[59 µM]	-4.7%
CCCN(Cc1ccccc1)C(=S)Nc1ccc(OCC)cc1	-20.1%	1.4%	33.3%	22.2%	6.0%	0.5%
CC(C)[C@H](NC(=O)C1CCN(S(=O)(=O)c2ccc(F)cc2)CC1)C(=O)NCc1ccco1	-3.8%	35.5µM*	-6.2%	5.0%	·	26.7µM*
CC1CCCN(c2ccc(C(=O)Nc3cccnc3)cc2[N+](=O)[O-])C1 (stereo not given)	?	-18.5%[57.1 µM]	-14.4%	-2.1%	50.1µM*	-5.3%
OC(COCc1cccs1)CN1CCN(c2cccc(Cl)c2)CC1 (stereo not given)	50.1µM*	2.82µM*	?	?	10µM*	-7.8%
Cn1c(=O)c2c(-c3ccc(Cl)cc3)n(Cc3ccccc3)cc2n(C)c1=O	-20.9%	-18.3%	28.1%	·	6.0%[59 µM]	·
C=CCOc1ccc(/C=C/C(=O)OCC(=O)NCC(=O)Nc2c(C)cc(C)cc2C)cc1	13.5%	-20.7%	13.9%	·	-9.9%	-10.3%
COC(=O)c1ccccc1NC(=S)NC(=O)c1ccc2ccccc2c1	?	?	?	?	-18.5%[59 µM]	?
SMILES	BAZ2B block	JMJD2A Tudor	HP1b binding inh	Sfp inh	G9a block	PLK1 PBD block
CCC(=O)N1CCCc2cc(S(=O)(=O)N3CCC(C(=O)Nc4ccc(F)c(F)c4)CC3)ccc21	-6.2%	-8.4%	5.7%[57 µM]	·	5.4%[59 µM]	·
Cc1ccc(Cl)c(NC(=O)COC(=O)c2nn(C)c(=O)c3ccccc23)c1Cl	-12.7%	-7.4%	10.4%	·	8.1%[12.7 µM]	-14.2%
O=C(COC(=O)CCS(=O)(=O)c1ccccc1)NC(=O)c1ccc(OC(F)F)cc1	7.1%	-2.8%	27.7%	·	9.0%	-5.2%
Cc1ccc(NC2CCCN(C(=O)c3ccoc3)C2)cc1C (stereo not given)	?	-28.5%	27.2%	-1.3%	79.4µM*	-4.4%
O=C(Nc1nc(-c2ccco2)c(-c2ccco2)s1)c1cnccn1	?	-33.6%	-0.2%	·	10µM*	-12.0%
CCOCCCNC(=S)N(Cc1ccccc1)Cc1nc2ccccc2c(=O)[nH]1	-33.6%	-9.4%	-14.9%	?	10µM*	?
Cc1ccc(NC(=O)CCC(=O)NNC(=O)C(C)(C)C)c(C)c1	-27.0%	0.0%	36.6%	9.8%	-5.8%	-12.3%
CC(=O)NC1(C(F)(F)F)C(=O)Nc2c1c(=O)[nH]c(=O)n2Cc1ccco1 (stereo not given)	-38.7%	-20.1%	28.0%	-13.8%	-19.8%[59 µM]	-6.3%
Oc1ccc(C(c2nnnn2C2CCCCC2)N2CCOCC2)cc1 (stereo not given)	?	-20.6%	22.8%	?	22.4µM*	-3.0%
O=C(O)c1cc(-c2ccco2)nc2cc3ccccc3cc12	56.2µM*	?	2.8%	11.2µM*	11.2µM*	?
CCSc1nccc(-c2nn(-c3ccc(C)cc3)ccc2=O)n1	-0.6%	5.3%	52.2%	7.2%	79.4µM*	-8.9%
COc1cccc2cc(C(=O)N3CCC(C)CC3)c(=O)oc12	-4.8%	-9.2%	47.6%	-11.3%	50.1µM*	-24.1%
CCOC1=C2[C@H](c3ccc(CC)cc3)N(S(=O)(=O)c3ccc(C)cc3)C[C@H]2n2c(=O)n(-c3ccccc3)c(=O)n2C1	·	·	·	·	·	-5.3%
Cc1cc(OCC(=O)NNC(=O)c2cccs2)ccc1Br	-11.3%	-12.4%	-5.2%	17.2%	10.8%	-2.7%
C=CCN(CC=C)S(=O)(=O)c1ccc2nc(NC(=O)C3CCCO3)sc2c1 (stereo not given)	8.4%	-25.3%	8.6%	7.3%	1.26µM*	-20.2%
C[N+]1(C2CCC3CCCC2C3O)CCCCC1 (stereo not given)	-12.3%	20µM*	7.1%	-15.5%	?	-11.4%
Cc1[nH]n(-c2ccccc2)c(=O)c1/C=N/NC(=O)COc1ccccc1[N+](=O)[O-]	79.4µM*	79.4µM*	15.2%	20.6%	1.8%[59 µM]	-12.5%
Cc1c(NN=C(C#N)C#N)c(=O)n(-c2ccccc2)n1C	-33.6%	-5.2%	26.8%	-75.8%	10µM*	-14.3%
CCCN1CCc2c(sc(NC(=O)CCS(=O)(=O)c3ccccc3)c2C(N)=O)C1	-17.2%	-10.4%	-5.8%	-0.5%	?	-7.9%
CC(C)C[C@H](NC(=O)[C@H](CC(C)C)NC(=O)[C@H](Cc1ccccc1)NC(=O)[C@@H](N)CO)C(=O)N[C@@H](CCCN=C(N)N)C(=O)N[C@@H](CC(N)=O)C(=O)O	·	·	·	-4.7%	·	·
O=C(O)CN1C(=O)/C(=C\C(Br)=C\c2ccccc2)SC1=S	44.7µM*	?	?	56.2µM*	40.9%[0.501 µM]	5.97µM*
CCN1C(=O)/C(=C\N2CCN(c3ccc(F)cc3)CC2)SC1=S	-30.0%	?	17.0%	-1.1%	-16.6%[59 µM]	-5.9%

High-throughput results as filed in PubChem.
